Test results taken from the supplement of paper PMC4709259.
Where a name gives a salt, the structure may show the parent alone. ± gives the standard deviation.

Key:
Jurkat [1] = assay: mean cell size (FSC-A) relative to DMSO control (fraction of control); higher = larger cells; conditions: 48 h
In short: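 Jurkat cells seeded at 600 cells/µl were incubated 1 h, then exposed for 48h to the Enzo Screen-Well FDA Approved Drug Library v2.0 at 25µM in 0.9% (v/v) final DMSO. Drugs that cut counts below 20% of controls were diluted 10-fold and retested, down to 25nM. Cell count and mean cell size (forward scatter area) were read on an Accuri C6 flow cytometer, relative to solvent-only controls. Plates held 6-12 controls; values are means of 3 biological replicates.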

Jurkat [2] = assay: cell count relative to DMSO control (fraction of control); higher = more cells (less growth inhibition); conditions: 48 h

SMILES	mean cell size (Jurkat [1])	cell count (Jurkat [2])
N=C(N)NC(=O)c1nc(Cl)c(N)nc1N [Amiloride·HCl·2H2O] (concentration: 25 µM)	0.945 ± 0.055	0.504 ± 0.045
CC1=C(C(=O)O)N2C(=O)[C@@H](NC(=O)[C@H](N)c3ccc(O)cc3)[C@H]2SC1 [Cefadroxil] (concentration: 25 µM)	0.937 ± 0.014	0.895 ± 0.079
CC(C)NCC(O)COc1ccc(COCCOC(C)C)cc1 (stereo unspecified) [Bisoprolol Fumarate] (concentration: 25 µM)	0.964 ± 0.046	0.732 ± 0.035
S=c1[nH]cnc2nc[nH]c12 [Mercaptopurine Hydrate] (concentration: 25 µM)	1.08 ± 0.047	0.792 ± 0.1
C[C@@H](O)[C@H]1C(=O)N2C(C(=O)O)=C(S[C@@H]3CN[C@H](C(=O)N(C)C)C3)[C@H](C)[C@H]12 [Meropenem] (concentration: 25 µM)	0.944 ± 0.015	0.939 ± 0.078
COC(=O)N[C@H](C(=O)N[C@@H](Cc1ccccc1)[C@@H](O)CN(Cc1ccc(-c2ccccn2)cc1)NC(=O)[C@@H](NC(=O)OC)C(C)(C)C)C(C)(C)C [Atazanavir] (concentration: 25 µM)	1.04 ± 0.052	0.658 ± 0.054
CO[C@H]1O[C@@H]2O[C@@]3(C)CC[C@H]4[C@H](C)CC[C@@H]([C@H]1C)[C@@]24OO3 [Artemether] (concentration: 25 µM)	0.912 ± 0.047	0.632 ± 0.0091
CCC(=O)O[C@]1(C(=O)CCl)[C@@H](C)C[C@H]2[C@@H]3CCC4=CC(=O)C=C[C@]4(C)[C@@]3(F)[C@@H](O)C[C@@]21C [Clobetasol Propionate] (concentration: 25 µM)	0.898 ± 0.015	0.881 ± 0.18
